# Source: PubChem BioAssay AID881 (National Center for Advancing Translational Sciences (NCATS), 2007)
# About 610 (0.55%) of roughly 110,000 compounds were called active. About 3% were inconclusive and are not listed. The sample as a whole holds a higher share of actives than the screen did. Values without a mark were called inactive. Calls follow the shape of the dose curve; as a rule, active = well fitted inhibition curve with a large enough effect; inconclusive = small, poorly fitted or top-dose-only effect; inactive = no such curve, though single readings can be large or run the other way.
# Target: Polyunsaturated fatty acid lipoxygenase ALOX15B (Homo sapiens) (UniProt O15296)
# Sequence (O15296 whole entry, looked up): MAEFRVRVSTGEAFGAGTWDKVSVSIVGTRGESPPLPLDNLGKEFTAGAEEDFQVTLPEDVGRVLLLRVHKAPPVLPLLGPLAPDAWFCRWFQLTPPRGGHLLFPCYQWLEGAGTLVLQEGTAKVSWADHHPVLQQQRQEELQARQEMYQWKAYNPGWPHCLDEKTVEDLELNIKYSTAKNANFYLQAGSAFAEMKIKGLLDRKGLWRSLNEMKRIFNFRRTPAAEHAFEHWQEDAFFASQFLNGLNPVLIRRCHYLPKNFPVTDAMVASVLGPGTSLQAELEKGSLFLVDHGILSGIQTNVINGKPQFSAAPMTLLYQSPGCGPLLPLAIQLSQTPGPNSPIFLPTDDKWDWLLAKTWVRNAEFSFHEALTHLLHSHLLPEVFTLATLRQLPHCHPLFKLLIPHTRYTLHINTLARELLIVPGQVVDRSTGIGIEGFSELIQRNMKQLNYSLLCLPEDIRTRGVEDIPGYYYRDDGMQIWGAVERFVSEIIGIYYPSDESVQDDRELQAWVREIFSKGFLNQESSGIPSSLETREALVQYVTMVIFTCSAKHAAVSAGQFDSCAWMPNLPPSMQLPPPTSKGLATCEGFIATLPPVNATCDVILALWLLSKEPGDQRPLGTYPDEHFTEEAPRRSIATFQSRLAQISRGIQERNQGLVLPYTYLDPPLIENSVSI
# Assay: qHTS Assay for Inhibitors of 15-hLO-2 (15-human lipoxygenase 2); also: nearly all actives have a fitted effect of over 60% in size
# Details: purified 15hLO-2, xylenol orange hydroperoxide absorbance; series mostly up to 57.1 µM; activity change, negative = inhibition: at the top concentration
# In short: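 Purified human 15hLO-2 (50 nM final) preincubated with compounds 15 min at room temperature in 25 mM Hepes pH 7.5, 0.01% Triton X-100, then 45 uM arachidonic acid added for 90 min; hydroperoxide detected via ferrous/xylenol orange, 573/405 nm absorbance ratio.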
# % is scaled to controls: 0 for no effect and ±100 for the full control effect; potency is read from the fitted curve at half-maximal effect.
Structure (SMILES),"activity change, negative = inhibition",Potency
CC(C)(CNC(=O)c1cc(=O)[nH]c2ccccc12)N1CCOCC1,4.69%,–
Cc1ccc(/C=N/NC(=O)c2sccc2OCc2ccc(F)cc2)cc1,6.49%,–
CC(=O)c1ccc2c(ccc3ccccc32)c1,-0.686%,–
Cc1cc2oc(=O)cc(-c3ccccc3)c2c(C)c1-c1ccc(OC(F)(F)F)cc1,-5.36% [at 0.0915 µM],–
Cc1c(O)c(Br)c(C)c(O)c1Br (tested in a mixture with another compound),–,2 µM (active)
Oc1ccc(O)c2c(O)cccc12,–,12.6 µM (active)
Brc1ccc(C2=NCCC(c3ccccc3)O2)cc1 (centres undefined),18.5% [at 0.0915 µM],–
COc1ccc(N2CCN(C(=O)CNC(=O)c3ccc(C(C)(C)C)cc3)CC2)cc1,-1.78%,–
Cc1cccc(N2C(=O)c3cccnc3C2=O)c1,-4.64%,–
COc1ccc(-c2nnc(SC(=O)N3c4ccccc4Sc4ccccc43)o2)cc1,–,10 µM (active)
COc1ccc(C(=O)CN(C(=O)c2ccc(Cl)cc2)N2C(=O)c3ccccc3C2=O)cc1,-10.7%,–
COc1ccccc1NC(=O)[C@H](COCc1ccccc1)NC(=O)OC(C)(C)C,-3.55%,–
Cc1ccc(-c2cc(=O)c3ccc(Cl)cc3[nH]2)cc1,-2.63% [at 0.0915 µM],–
CCCSc1nsc(N)n1,-13%,–
COc1ccc(C)cc1NC(=O)CCS(=O)(=O)c1cccc2nonc12,-1.24%,–
Cc1nnc(SCC(=O)NC(=O)NC2CCCC2)n1N,2.83%,–
CCC(=O)Nc1ccc(C(=O)Nc2cccc(OC)c2)cc1,2.43%,–
c1cnc(Nc2nc(-c3ccc4ccccc4c3)cs2)nc1,-9.83%,–
C[C@@H]1C(c2ccc(F)cc2)=NN(c2ccc(Br)cc2)[C@H]1C(=O)N1CCOC1=O,-11.1% [at 0.0915 µM],–
C#CCN(N(C)c1ncc(C(F)(F)F)cc1Cl)S(=O)(=O)c1ccc2ccccc2c1,-5.59%,–

Structure (SMILES),"activity change, negative = inhibition",Potency
CC1=C(C/C=C(\C)CCCC(C)CCCC(C)CCCC(C)C)C(=O)c2ccccc2C1=O (centres undefined),-19.6% [at 0.0915 µM],–
Cc1cccc(-n2cnc(C(=O)Nc3cccnc3)c2)n1,3.31%,–
NS(=O)(=O)c1ccc(CCNC(=O)Nc2ccc(Cl)cc2)cc1,-0.0198%,–
COc1cc(/C=N/O)cc(Br)c1OS(=O)(=O)c1ccc(C)cc1,9.08%,–
CC1O[C@@H](Oc2c(-c3ccc(O)c(O)c3)oc3cc(O)cc(O)c3c2=O)C(O)C(O)C1O (some centres undefined),-4.62%,–
O=C(c1ccccc1)N1CCN(c2ccc([N+](=O)[O-])c(NCc3ccco3)c2)CC1,-17.9%,–
COc1ccc([N+](=O)[O-])cc1N(CC(O)Cn1nnc2ccccc21)S(=O)(=O)c1ccc(C)cc1 (centres undefined),-1.66%,–
CCN(CC)c1ccc(NC(=O)c2ccc(Cl)nc2)cc1,-20.5%,–
Cn1c(SCC(=O)NC2CCCCC2)nnc1-c1cc2ccccc2o1,6.06%,–
COc1ccc(OC(C)C(=O)Nc2cccnc2)cc1 (centres undefined),4.53%,–
Clc1ccc(-n2nnnc2CN2CCCCC2)cc1Cl,0.993% [at 11.4 µM],–
Cc1ccc(CNC(=O)CCNS(=O)(=O)c2cccc3nonc23)cc1,-1.56%,–
CCN(CC)CCn1c(=S)[nH]c2ncccc2c1=O,1.31%,–
S=C(NCc1cccs1)Nc1ccc(Cl)cc1,-14.3%,–
COC(=O)c1ccccc1NC(=O)CN(Cc1ccc(Cl)cc1)S(C)(=O)=O,7.94%,–
CCn1c(O)c2ccc(C(=O)N=NC(=O)c3cccnc3)cc2c1O,1.39%,–
COc1cccc(N=c2oc3c(C)ncc(CO)c3cc2C(N)=O)c1,-13.3%,–
O=C(CSCc1ccc(Cl)cc1)N1CCCCC1,1.73%,–
COC(=O)CNC(=O)c1ccccc1F,1.73%,–
CCOc1ccc(N=Cc2c(O)n(-c3cccc(C)n3)c(=O)c3ccccc23)cc1,-20.5%,–

Structure (SMILES),"activity change, negative = inhibition",Potency
C=CCNC(=S)N/N=C/c1ccc(OCc2ccccc2)cc1,-12.6%,–
COC(=O)CSc1snnc1-c1ccc(Cl)c(Cl)c1,2.53%,–
CCOC(=O)c1c(NC(=O)CCl)sc(C(=O)N(CC)CC)c1C,-0.801%,–
CC1CCN(c2ccc(S(=O)(=O)Nc3cc(C(=O)O)cc(C(=O)O)c3)cc2[N+](=O)[O-])CC1,2.65%,–
CC(C)CCNC(=O)CC1C(=O)N(Cc2ccccc2)C(C)c2nc3ccccc3n21 (centres undefined),12.6%,–
O=C(NCc1ccco1)c1ccc(Cn2c(=O)c3sccc3n(Cc3ccc(F)cc3)c2=O)cc1,-11.1%,–
O=C(CCc1ccc(S(=O)(=O)N2CCOCC2)cc1)Nc1ccc2ccccc2c1,-2.44%,–
COc1ccc(Nc2ncnc3ccc(OC)cc23)cc1,12% [at 0.0915 µM],–
CCn1c(-c2ccoc2C)n[nH]c1=S,13%,–
COc1ccc(Nc2nc(-c3ccccc3)cs2)cc1,-0.853%,–
Cc1cc2oc(=O)cc(-c3ccccc3)c2c(C)c1/C=C/c1ccc(F)cc1,-8.43% [at 0.0915 µM],–
C=CCNC(=S)NNc1ncnc2sc3c(c12)CC(C)(C)OC3,-29%,–
CCCc1cc(=O)[nH]c(SCC(=O)c2cc(C)n(CCC)c2C)n1,-8.86%,–
O=C(OC1CCCCC1=O)c1cccc(S(=O)(=O)NCc2ccccc2)c1 (centres undefined),-5.34%,–
CCCCNCc1ccc(SC)cc1,21.2%,–
CCOC(=O)C1=C(C)Nc2sc(C(=O)c3ccc(Br)cc3)c(N)c2C1c1ccc(C(=O)OC)cc1 (centres undefined),-18.9%,–
CC(C)C(=O)OCC(=O)Nc1ccc2c(c1)CCC2,2.52%,–
O=S1(=O)CCN(Cc2ccccc2Cl)CC1,-0.814%,–
CCCCN(CC)CCNC(=O)c1[nH]c(C)c(C(C)=O)c1C,3.09%,–
